MOR-DOR inv ag: inverse agonists of MOR-DOR heterodimerization, primary screen, cell-based, luminescence. Mu-type opioid receptor (Homo sapiens) + Delta-type opioid receptor (Homo sapiens), …. cell-based MOR-DOR heterodimer luminescence, inverse agonism. inhibition, % at 9.3 µM. actives 0.21% (n = 340,000); in the data active = inhibition above about 22%, passing the limit was not always enough
HTR5A ag ctr: HTR5A agonists in luminescence cell assay, primary screen, counter-screen for OPRM1-OPRD1 heterodimer agonist project, full-deck HTS. 5-hydroxytryptamine receptor 5A (Homo sapiens), P47898. cell-based. activation, % at 9.3 µM. actives 0.61% (n = 340,000). AID 504692, 2011; in the data active = activation mostly above about 9.5%, no sharp cut-off; inactive = mostly below about 7.6%
Target sequence (P47898 whole entry, looked up): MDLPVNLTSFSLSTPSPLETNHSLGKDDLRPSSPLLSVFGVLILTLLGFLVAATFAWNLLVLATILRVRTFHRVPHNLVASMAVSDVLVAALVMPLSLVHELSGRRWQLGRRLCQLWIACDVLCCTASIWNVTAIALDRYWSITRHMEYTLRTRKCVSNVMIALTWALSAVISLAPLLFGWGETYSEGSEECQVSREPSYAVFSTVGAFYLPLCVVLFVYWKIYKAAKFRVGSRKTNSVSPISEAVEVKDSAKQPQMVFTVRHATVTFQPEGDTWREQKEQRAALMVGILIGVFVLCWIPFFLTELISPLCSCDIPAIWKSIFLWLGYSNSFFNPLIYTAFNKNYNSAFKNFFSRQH
HTR5A inv ag: HTR5A inverse agonists in luminescence cell assay, primary screen, counter-screen for OPRM1-OPRD1 heterodimer inverse agonist project, full-deck HTS | HTR5A cell line, inverse agonism | inhibition, % at 9.3 µM | actives 0.083% (n = 340,000) | AID 504634, 2011; in the data active = inhibition mostly above about 23%, no sharp cut-off; inactive = mostly below about 18%
MOR-DOR ag-1: agonists of OPRM1-OPRD1 heterodimerization, primary screen, cell-based, luminescence. actives 0.3% (n = 340,000). activation, % at 9.3 µM. AID 504326, 2011. cells
MOR-DOR ag-2: OPRM1-OPRD1 heterodimerization promoters, counter-screen for HTR5A agonist project, cell-based, luminescence | activation, % at 9.3 µM | U2OS counter-screen cells, complementation luminescence, 3 h | AID 504913, 2011 | shares compounds with HTR5A ag ctr | actives 13% (n = 800)
HTR5A ag confirm: HTR5A agonists, retest of hits, confirmation, cell-based, luminescence | actives 17% (n = 800) | activation, % at 9.3 µM | HTR5A agonist cell assay | shares compounds with HTR5A ag ctr; in the data active = activation above about 17%
Each line names hits and unclear results; the compound was inactive in the other large screens (follow-up assays come after a bar, where shown); ! = a repeat was not active. Only some compounds are listed: those with a hit (about 1.1% of all), similar ones and a draw of the others. Rule as the data show it, unless noted: active = activation above about 18%; inactive = the rest.

CCCc1cc(=O)oc2cc(OCC(=O)NCCc3c[nH]c4ccccc34)ccc12	HTR5A ag ctr 19 | MOR-DOR ag-2 226 | HTR5A ag confirm 56
O=C(NCCc1c[nH]c2ccccc12)/C(=C\c1cccnc1)NC(=O)c1ccccc1Br	HTR5A ag ctr 22 | MOR-DOR ag-2 inactive | HTR5A ag confirm inactive
C=CCn1c(N)c(C(=O)Nc2cccc(C)c2)c2nc3ccccc3nc21	none
CCOc1cccc2sc(N(CCCN(C)C)C(=O)c3ccc(S(=O)(=O)N(CC)Cc4ccccc4)cc3)nc12	none
CCOC(=O)C(C)N1N=C(/C=C/c2ccc(C)cc2)CCC1=O (stereo not drawn)	HTR5A ag ctr 21.1 | MOR-DOR ag-2 inactive | HTR5A ag confirm inactive
CC(=O)c1cccc(NC(=O)CCn2c(=S)oc3ccccc32)c1	none
CCn1c(=O)c(C(=O)Nc2ncccc2C)c(O)c2ccccc21	HTR5A ag ctr 16.3 | MOR-DOR ag-2 inactive | HTR5A ag confirm inactive
COc1ccc(C(=O)Nc2cccnc2)cc1S(=O)(=O)N1CCOCC1	HTR5A ag ctr 16 | MOR-DOR ag-2 inactive | HTR5A ag confirm inactive
CC(OC(=O)c1ccc(Cl)nc1)C(=O)Nc1ccc2c(c1)OCO2 (stereo not drawn)	HTR5A ag ctr 19 | MOR-DOR ag-2 inactive | HTR5A ag confirm inactive
CC(=O)c1ccc(N2Cc3ccccc3C2=NC(=O)c2cccs2)cc1	none
O=C(NC1CCCC1)C1c2ccccc2C(=O)N1CCCN1CCOCC1 (stereo not drawn)	none
COC(=O)c1c(C(=O)OC)c2n(c1C)Cc1ccccc1C2	HTR5A ag ctr 15 | MOR-DOR ag-2 inactive | HTR5A ag confirm inactive
CC(=O)N(/N=C1/C(=O)Nc2ccccc21)c1ccccc1	none
CCOc1cc(CNCC2CCCN2CC)cc(Cl)c1OC (stereo not drawn)	HTR5A ag ctr 19.3 | MOR-DOR ag-2 inactive | HTR5A ag confirm inactive
Cc1cccc(C)c1OCC(=O)OC/C(O)=C(\C#N)c1nc2ccccc2[nH]1	none
NCCCCc1ccc2ccc3cccc4ccc1c2c34	HTR5A ag ctr 16.2 | MOR-DOR ag-2 inactive | HTR5A ag confirm inactive
Cc1ccc(Nc2nc(N)nc(CN3CCN(Cc4ccc5c(c4)OCO5)CC3)n2)cc1Cl	HTR5A ag ctr 18 | MOR-DOR ag-2 inactive | HTR5A ag confirm inactive
Cc1c(NC(=O)c2cc(S(=O)(=O)N3CCCCC3)ccc2Cl)c(=O)n(-c2ccccc2)n1C	none
COC(=O)c1ccc(NC(=O)COc2cccc3c2OC(C)(C)C3)cc1	HTR5A ag ctr 39.8 | MOR-DOR ag-2 inactive | HTR5A ag confirm 43.8
O=C(N/N=C/c1ccco1)c1ccc(NC(=O)c2ccccc2Cl)cc1	none
O=C(N/N=C/c1ccco1)c1cccc(NC(=O)c2cccc(Cl)c2)c1	HTR5A ag ctr 23.5 | MOR-DOR ag-2 25.5 | HTR5A ag confirm inactive
C=CCCC(=O)N1CCC(n2nccc2NC(=O)CCCc2ccccc2)CC1	none
CCC(C(=O)Nc1ncn[nH]1)(C(F)(F)F)C(F)(F)F	HTR5A ag ctr 18.2 | MOR-DOR ag-2 inactive | HTR5A ag confirm inactive
NC(=O)c1ccc(NC(=O)COC(=O)CCSc2ccccc2)cc1	HTR5A ag ctr 15 | MOR-DOR ag-2 inactive | HTR5A ag confirm inactive
COC(=O)c1ccc(Oc2coc3cc(OCc4cnn(-c5ccccc5)c4)ccc3c2=O)cc1	none
CCOC(=O)C1CCCN(C(=O)COc2ccc(C(=O)c3ccccc3)cc2)C1 (stereo not drawn)	none
Cc1ccc(Nc2cc(C)nn2-c2nc(C)cc(C)n2)cc1	none
CCOC(=O)c1[nH]nc2c1C(=O)N(Cc1ccccc1)C2=O	none
COc1ccc(C)cc1NC(=O)COC(=O)c1ccc2c(c1)OCCO2	HTR5A ag ctr 19 | MOR-DOR ag-2 inactive | HTR5A ag confirm inactive
Cc1n[nH]c(=O)nc1NCc1ccc(Cl)cc1	none
Cc1ccccc1NC(=O)NC(C)(C)CC(C)(C)C	none
CCn1c(N2CCN(C(=O)C34CC5CC(CC(C5)C3)C4)CC2)nc2ccccc21	HTR5A ag ctr 31 | MOR-DOR ag-2 159 | HTR5A ag confirm inactive
Cc1cnc(C(=O)OCC(=O)N2c3ccccc3CC2C)cn1 (stereo not drawn)	none
O=[N+]([O-])c1ccc(S(=O)(=O)N/N=C/c2ccc3c(c2)OCO3)cc1	none
CC(C)c1nc2oc3ccccc3c(=O)c2c(=O)n1-c1ccccc1	none
O=C(NCCc1cnc[nH]1)Nc1cccc(C(F)(F)F)c1	HTR5A ag ctr 17 | MOR-DOR ag-2 inactive | HTR5A ag confirm inactive
Cc1cc(-c2ccccc2C(=O)NC2CCCCC2)on1	HTR5A ag ctr 14.6 | MOR-DOR ag-2 inactive | HTR5A ag confirm inactive
FC(F)(F)c1cnc(N2CCCN(C(=S)Nc3ccccc3)CC2)c(Cl)c1	HTR5A ag ctr 17 | MOR-DOR ag-2 inactive | HTR5A ag confirm inactive
Cc1nonc1CC(=O)N1CCCC(C(=O)c2cccc(C(F)(F)F)c2)C1 (stereo not drawn)	none
COc1ccc(CC(NC(=O)c2ccccc2)C(=O)NCC(=O)O)cc1 (stereo not drawn)	none
O=S(=O)(Nc1cccc(-c2ccc3nncn3n2)c1)c1ccccc1F	HTR5A ag ctr 20.1 | MOR-DOR ag-2 18.4 | HTR5A ag confirm inactive
CCOC(=O)c1c(C)[nH]c(C(=O)OCC(=O)Nc2sccc2C(N)=O)c1C	none
O=C(NN=C1CCCCCCC1)c1ccc(F)cc1	none
COc1ccc(C(C)=O)cc1CS(=O)(=O)CC(=O)NCCc1c[nH]c2ccccc12	HTR5A ag ctr 18 | MOR-DOR ag-2 inactive | HTR5A ag confirm inactive
CS(=O)(=O)N1CCCC(C(=O)NCc2ccc(F)cc2)C1 (stereo not drawn)	HTR5A ag ctr 15.8 | MOR-DOR ag-2 inactive | HTR5A ag confirm inactive
CN1C(=O)c2cccc3c(S(=O)(=O)N4CCCC4C(=O)O)ccc1c23 (stereo not drawn)	HTR5A ag ctr 17 | MOR-DOR ag-2 inactive | HTR5A ag confirm inactive
CCNC(=O)NC(=O)C(C)Oc1ccc(C(=O)OC)cc1 (stereo not drawn)	none
O=C(CSc1nnc(SCc2ccc(Cl)cc2)s1)N/N=C/c1ccc(C(=O)O)cc1	none
Cc1ccc2sc(N(CCCN(C)C)C(=O)c3ccc(S(=O)(=O)N(C)C)cc3)nc2c1C	none
Cc1ccc(SCC(=O)NC(C)(C)C)cc1	none
Cc1ccc(NC(=O)C/C(N)=N/OC(=O)c2ccccc2)cc1	HTR5A ag ctr 15.3 | MOR-DOR ag-2 inactive | HTR5A ag confirm inactive
Cc1ccccc1NC(=O)COC(=O)c1c(-c2ccccc2)noc1C	none
COc1cccc(CNC(=O)CCc2nnc3ccc(NCCCN4CCCC4=O)nn23)c1	HTR5A ag ctr 17 | MOR-DOR ag-2 inactive | HTR5A ag confirm inactive
COc1cccc(N=C(N)N=C(N)N)c1	HTR5A ag ctr 16 | MOR-DOR ag-2 inactive | HTR5A ag confirm inactive

High-throughput results from PubChem.
